Bioassay records: PubChem BioAssay, several laboratories
CRFBP-R2 agonist – agonists of CRF-BP/CRF-R2 complex, primary screen, cell-based, HEK293, calcium dye fluorescence, uHTS; CRF-binding protein / CRF receptor 2 complex (human); calcium dye fluorescence (FLIPR); percent of saturating CRF peptide response; activation, % at 13.2 µM; 350,000 compounds, 0.46% hits; AID 588473, 2011;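 active = activation of at least 50%, plus an integration ratio under a set limit after plate pattern correction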;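 note: plate controls were neutral control wells without compound for no effect and CRF at EC100 for full effect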
V-ATPase pHluor – regulators of yeast V-ATPase proton pumping, primary screen, pHLuorin cytosolic pH fluorescence; S. cerevisiae; response, % at 10 µM; 350,000 compounds, 0.37% hits; in the data active = response mostly above about 7.3%, no sharp cut-off; inactive = mostly below about 5.4%; note: actives read high
CRFBP-R2 block – antagonists of CRF-BP/CRF-R2 complex, primary screen, cell-based, HEK293, calcium dye fluorescence, uHTS. CRF-induced calcium fluorescence. inhibition, % at 11.8 µM. 350,000 compounds, 0.59% hits;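 active = inhibition of the ligand-induced calcium signal above about 50% at the single tested concentration, limit read from the data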
NTR1 ag – agonists of human NTR1, primary screen, imaging, U2OS cells, beta-arrestin-GFP, high content | Neurotensin receptor type 1 (Homo sapiens), P30989 | NTR1-U2OS beta-arrestin-GFP spot imaging, agonist mode | activation, % at 20 µM | 330,000 compounds, 0.17% hits;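 active = activation at or above 40% of the spot to cytoplasm intensity ratio, with at least 20 cells analyzed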;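 note: 0% = DMSO without peptide and 100% = 100 nM NTR1 peptide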
Target sequence (P30989 whole entry, looked up): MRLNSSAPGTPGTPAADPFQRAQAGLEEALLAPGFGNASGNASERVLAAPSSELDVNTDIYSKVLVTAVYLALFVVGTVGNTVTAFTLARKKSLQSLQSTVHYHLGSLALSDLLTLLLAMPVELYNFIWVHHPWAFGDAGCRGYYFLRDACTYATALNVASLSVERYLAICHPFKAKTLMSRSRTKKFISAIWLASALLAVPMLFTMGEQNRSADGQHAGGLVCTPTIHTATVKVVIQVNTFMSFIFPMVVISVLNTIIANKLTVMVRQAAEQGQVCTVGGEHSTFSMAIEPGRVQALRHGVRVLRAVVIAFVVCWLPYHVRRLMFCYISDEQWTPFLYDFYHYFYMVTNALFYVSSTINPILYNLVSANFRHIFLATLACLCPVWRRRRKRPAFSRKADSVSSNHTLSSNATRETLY
* marks the source's active call; other numbers are inactive results; i = inactive; nt = no result given. Most compounds without a hit are left out; they make up all but 1.5% or so of the library.

SMILES	CRFBP-R2 agonist	V-ATPase pHluor	CRFBP-R2 block	NTR1 ag
COc1ccc(S(=O)(=O)Nc2ccc(N3CCOCC3)cc2)cc1	0	0	-14	-2
N#CNC(=Nc1cccc(F)c1)SCc1ccccc1	36	-4	64*	5
Cn1nc(Oc2ncc(C(F)(F)F)cc2Cl)cc1C(F)(F)F	-3	-1	18	-2
Oc1c(Cl)cc(Cl)cc1/C=C/c1ccc2cccc(O)c2n1	87*	2	-102	3
O=C1/C(=N\S(=O)(=O)c2cccs2)C([n+]2cccc(Cc3ccccc3)c2)=C([O-])c2ccccc21	62*	6	-62	10
O=C(N/N=C\c1c(O)ccc2ccccc12)c1ccc(S(=O)(=O)N2CCCCC2)cc1	203*	-1	-326	1
CC(=O)N1CCN(C(=O)c2cc3c(s2)CCCC3)CC1	0	18*	5	nt
COc1ccc(CC(=O)NCc2cccc(Cl)c2)cc1S(=O)(=O)N1CCOCC1	0	nt	-2	nt
N#Cc1c2ccc(O)cc2n2ccccc12	73*	0	-71	4
Cc1ccc(S(=O)(=O)N(CC(=O)N2CCC(C(N)=O)CC2)c2cccc(C(F)(F)F)c2)cc1	-3	0	39	-1
Cc1ccc(S(=O)(=O)N2CCN(C(=O)COC(=O)COc3ccc(Cl)cc3)CC2)c(C)c1	8	3	7	nt
CN(C)C1(CNC(=O)C2CCN(S(=O)(=O)c3cccc(C(F)(F)F)c3)CC2)CCCCC1	1	3	-8	0
CC(Oc1ccccc1Br)C(=O)N1CCc2ccccc21 (stereo unspecified)	0	-2	3	0
Cc1cccc(CSC(Nc2ccc(F)cc2)=C(C#N)C#N)c1	73*	-1	67*	4
COc1ccc(C(OCC(O)CNCCc2ccc(S(N)(=O)=O)cc2)c2ccc(OC)cc2)cc1 (stereo unspecified)	-5	-1	-6	1
COc1cccc(N=Cc2c(O)n(-c3cccc(C)n3)c(=O)c3ccccc23)c1	0	-3	5	1
CC1(C)CC[C@]2(C(=O)O[C@@H]3O[C@H](CO)[C@@H](O)[C@H](O)[C@H]3O)CC[C@]3(C)C(=CCC4[C@@]5(C)CC[C@H](O[C@@H]6O[C@H](C(=O)O)[C@@H](O[C@H]7OC[C@@H](O)[C@@H](O)[C@@H]7O)[C@H](O)[C@H]6O)C(C)(C)C5CC[C@]43C)[C@@H]2C1 (stereo partly specified)	0	1	-10	-2
CCN(CC)c1ccc(/C=c2\sc3nc4ccccc4n3c2=O)c(O)c1	165*	0	-153	-2
CC(C)CC[n+]1ccccc1/C=C/c1ccc(N(C)C)cc1	51*	-3	-73	-3
CN(C)/C=N/c1sccc1C(N)=O	-2	16*	10	4
CCN1CCN(C2=CC3=CC(=C(C#N)C#N)CCC3CC2)CC1 (stereo unspecified)	500*	28*	i	nt
CC(C)CNC(=O)CN1c2cccc3cccc(c23)S1(=O)=O	1	0	79*	0
Cc1noc(C)c1C(=O)N1CCC(C(=O)c2ccc(F)cc2F)CC1	4	-4	3	1
COc1ccc(Cc2nc(-c3ccc(Cl)cc3)no2)cc1	-1	-2	50*	2
Cc1cc(S(=O)(=O)ON2C(=O)c3ccccc3C2=O)ccc1F	2	11*	13	nt
SMILES	CRFBP-R2 agonist	V-ATPase pHluor	CRFBP-R2 block	NTR1 ag
COc1ccccc1-c1cc(C(=O)NN)[nH]n1	-1	0	57*	-1
CCCn1cc(S(=O)(=O)c2ccccc2)c(=O)c2cc(OCC)ccc21	1	0	75*	0
N#C/C(=N\Nc1ccc(Cl)cc1)C(=O)c1ccsc1	32	3	26	5
CC(C)CCSc1nc2[nH]ncc2c(=O)[nH]1	2	48*	3	2
O=C(CS(=O)(=O)c1ccc(F)cc1)Nc1nnc(-c2ccccc2Cl)o1	-1	-1	-14	0
COc1ccc2oc(C(=O)NCCC(C)C)c(C)c2c1	1	0	79*	0
CCC(=O)Nc1ccccc1Sc1ncnc2scc(-c3ccccc3)c12	-1	0	12	4
CCOC(=O)c1c(NC(=O)c2c(Br)cnn2C)c(C#N)nn1-c1ccccc1	0	1	67*	1
COc1ccc(OC)c(C2=Nn3c(nnc3-c3ccco3)SC2)c1	-1	4	32	-1
O=C(c1ccccc1)C(Nc1cccc([N+](=O)[O-])c1)c1ccccc1 (stereo unspecified)	-2	0	28	nt
Clc1ccc(-c2nnc(NCc3ccccc3)c3ccccc23)cc1	-2	6	52*	17
O=C(C1=NN(c2ccccc2)C2C(=O)N(c3ccccc3Cl)C(=O)C12)c1ccccc1 (stereo unspecified)	135*	-6	-138	nt
Cc1cccc(NC(=O)CN2CCN(C(=O)c3ccc(-c4nc5ccccc5s4)o3)CC2)c1C	0	-5	26	16
CC(C)(C)C1COc2ccccc2N1C(=O)c1ccccc1Cl (stereo unspecified)	57*	-2	-62	3
Cn1c(SCC(=O)Nc2ccc3c(c2)OCCO3)nnc1C(F)(F)F	-1	0	-5	-1
CCOc1ccccc1N(CC(=O)NC1CCCC1)S(=O)(=O)c1ccc(C)cc1	7	-6	-9	0
O=C(NCCS(=O)(=O)N1CCN(c2ccccc2)CC1)c1ccccc1F	0	-3	0	4
CN(CC(=O)Nc1ccc(Cl)c(Cl)c1)C(=O)CC1OC(=O)c2ccccc21 (stereo unspecified)	-1	1	14	2
Cc1ccc(S(=O)(=O)NCC(=O)N(CC(=O)NCc2ccco2)Cc2ccccc2)cc1	55*	0	-56	-1
O=C(NC1CCCCC1)c1cccc2c1C(=O)c1ccc(N3CCCC3)cc1S2(=O)=O	36	-2	-20	1
CCOC(=O)c1c(N)sc(C(=O)N2CCCCC2)c1C	0	-3	61*	0
COc1ccc(OC)c(NC(=O)CSc2ncnc3c2cnn3-c2ccccc2Cl)c1	0	2	56*	-2
Cc1ccc(S(=O)(=O)NCC(=O)N(CCc2ccccc2)CC(=O)NCc2ccco2)cc1	-1	2	12	nt
CCn1cc(C=C2C(=O)c3ccccc3C2=O)c2ccccc21	196*	0	-246	nt
